Screening data (PubChem)
Sfp inh: Sfp phosphopantetheinyl transferase inhibition; Biochemical Sfp PPTase activity, qHTS; Potency, µM, usual class: inhibitors; actives 3.5% (n = 310,000); AID 1490;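 also: the enzyme is Sfp with the accession as filed and its product quenches rhodamine fluorescence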
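Fluorescence-quenching assay with 15 nM Sfp, 5 uM rhodamine-CoA and 12.5 uM BHQ-2-labelled ybbR peptide in pH 7.6 Hepes/MgCl2 buffer. Enzyme was pre-incubated with compound for 15 min at room temperature. Rate was taken from the 30-min fluorescence change (525/598 nm).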
Tau fluor counter: counter-screen for tau fibril formation inhibitors; tau K18 P301L Alexa594 fluorescence, heparin fibrillization; Potency, µM (doses to about 57.7 µM); actives 0.93% (n = 280,000); AID 1463; also: nearly all actives have a fitted effect of over 55% in size
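Human K18 P301L tau (15 uM unlabeled plus 0.24 uM Alexa 594-labeled, final) in 100 mM sodium acetate pH 7 was mixed with compound and 20 uM heparin and incubated 6 hr at 37 C.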
G9a inh: G9a (human) methyltransferase inhibition. G9a H3K9 monomethylation, AlphaScreen, 2 h. actives 8.8% (n = 350,000). Potency, µM (series often up to 102 µM), actives largely listed as inhibitors. AID 504332. Q96KQ7; also: nearly all actives have a fitted effect of over 75% in size
Target sequence (Q96KQ7 913-1193 limits assumed): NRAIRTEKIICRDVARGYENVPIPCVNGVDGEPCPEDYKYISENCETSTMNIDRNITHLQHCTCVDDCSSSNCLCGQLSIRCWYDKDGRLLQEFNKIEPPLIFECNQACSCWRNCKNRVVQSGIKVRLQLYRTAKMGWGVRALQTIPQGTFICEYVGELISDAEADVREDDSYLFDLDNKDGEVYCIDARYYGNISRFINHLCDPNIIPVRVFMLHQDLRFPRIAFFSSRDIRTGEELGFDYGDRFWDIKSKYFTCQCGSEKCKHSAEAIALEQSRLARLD
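Step 1: enzyme (final 20 nM) with compound, 15 min RT. Step 2: substrate peptide 500 nM and SAM 20 uM, 2 h RT. Step 3: anti-H3K9me1 antibody and AlphaScreen beads, 10 min, then plate read.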
Coupling enz: counter-screen for Giardia aldolase inhibitors: coupling enzyme system. actives 0.67% (n = 290,000). activity change, negative = inhibition, % at 58.2 µM, hits read low. coupling enzyme system counterscreen, AmpLite Red fluorescence; in the data active = activity change below about -30%
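Coupling enzymes only (glyceraldehyde-3-phosphate) + compound, at 57.5 uM final, 10 min RT; add substrate/coupling/AmpLite Red mix, 20 min RT; fluorescence ex 525/em 598 nm. Actives flag coupling-system interference.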
Tau fibril FP: tau fibrillization inhibition (FP). actives 0.39% (n = 280,000). Potency, µM (doses to about 57.7 µM), hits mostly inhibitors. K18 P301L tau heparin fibrillization, Alexa594 FP, 6 h. P10636. AID 1468; also: nearly all actives have a fitted effect of over 55% in size
Target sequence (P10636 561-689 P618L limits assumed): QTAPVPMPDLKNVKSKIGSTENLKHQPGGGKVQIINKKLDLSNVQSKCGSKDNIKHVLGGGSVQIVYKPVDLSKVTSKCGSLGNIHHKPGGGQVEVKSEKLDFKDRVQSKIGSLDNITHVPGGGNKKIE
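FP of Alexa 594-tau after heparin (20 uM) induction. Substrate: human K18 P301L, 15 uM unlabeled, 0.24 uM labeled. Buffer 100 mM sodium acetate pH 7. 6 hr, 37 C.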
Tau fibril ThT: blocks human tau fibril formation measured by thioflavin T; Potency, µM (titrated, usually from 57.4 µM), most hits filed as inhibitors; AID 1460; recombinant tau K18 P301L, heparin-induced fibrillization, ThT fluorescence; actives 2.1% (n = 270,000); P10636; also: nearly all actives have a fitted effect of over 55% in size
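Using a mix of unlabeled (15 uM) and Alexa 594-labeled (0.24 uM) tau K18 P301L, heparin-triggered fibrillization over 6 hr at 37 C was scored by ThT fluorescence.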
A number is an active result; . = inactive; ? = inconclusive; / = no result shown; [ ] = another dose, or the depositor's remark. Compounds with a hit are over-represented: about 11% of the library has one in this group of screens. Unless noted, calls follow the shape of the dose curve; as a rule, active = well fitted curve in the direction sought with a large enough effect; inconclusive = small, poorly fitted or top-dose-only effect, or another doubt; inactive = no such curve, though single readings can be large; an effect the other way counts as inactive or inconclusive.

SMILES	Sfp inh	Tau fluor counter	G9a inh	Coupling enz	Tau fibril FP	Tau fibril ThT
CCOc1ccccc1C1CC(=O)Oc2c1c(=O)n(C)c1ccccc21 (centres undefined)	/	.	.	/	.	.
CCOc1ccc(C(c2c(O)nc(SC)n(C)c2=O)c2c(O)nc(SC)n(C)c2=O)cc1	?	.	11µM	.	?	?
Cc1nn(C)cc1/C=N/NC(=S)Nc1ccccc1	25.1µM	.	?	.	.	.
CC(=O)NC(CCS(C)(=O)=O)C(=O)Nc1cc(Cl)ccc1Cl (centres undefined)	.	.	.	.	.	.
C=CCNC(=S)N1CCN(c2ccc([N+](=O)[O-])cc2)CC1	.	.	.	.	.	12.6µM
CCN(CC)c1ccc(/C=N/NC(=O)c2ccc(Br)o2)cc1	.	?	?	.	.	3.16µM
C=C(C)C(=O)OCC(O)COc1ccc(C(C)(C)c2ccc(OCC(O)COC(=O)C(=C)C)cc2)cc1 (centres undefined)	/	/	.[12.7 µM]	/	/	/
O=C(CNc1ccccc1)c1ccc([N+](=O)[O-])cc1	50.1µM	?	4.47µM	.	?	14.1µM
S=c1[nH]nc(-c2ccccc2)c2ccccc12	.	.	?	.	.	.
O=C(c1ccco1)[C@@H]1[C@@H]2C(=O)N(c3ccc(F)cc3)C(=O)[C@@H]2[C@H]2C=Cc3ccccc3N21	50µM	.	6.3µM	.	?	14µM
C(=N\Nc1ccc(-n2ccnc2)nn1)/c1ccccc1	89µM	.	.	.	.	.
Oc1c(C(c2ccco2)N2CCN(C(c3ccccc3)c3ccccc3)CC2)sc2ncnn12 (centres undefined)	50µM	?	18µM	.	?	?
C=CCNCCOCCOc1ccc(C)cc1Br	.	.	3.16µM	.	.	.
COc1ccc(OC)c(NC(=O)CS(=O)(=O)Cc2nc(-c3ccc(C)cc3)oc2C)c1	/	.	.	/	.	?
CCC[n+]1c(C)sc2c(OC)ccc(OC)c21	3.98µM	.	25.1µM	.	31.6µM	35.5µM
CC(C)(C)c1cc(C(=O)NNc2cc(C(F)(F)F)ccc2Cl)n(Cc2ccccc2)n1	.	.	.	.	?	.
Cc1cc(C(F)F)n2nc(C(=O)Nc3sc4c(c3C#N)CCC4)nc2n1	?	.	50µM	.	.	?
COc1ccc(NC(=O)/C(Cl)=C(/Cl)S(=O)(=O)Cc2ccccc2)cn1	.	.	?	.	?	7.1µM
O=C(O)CCCC(=O)NCc1c(Cl)cccc1Sc1ccc(Cl)cc1	79µM	.	/	.	.	.
CC1CCN(Cc2ccc(NC(=O)CC3Oc4ccccc4NC3=O)cc2)CC1 (centres undefined)	.	.	50µM	.	.	.
CCN(CC)c1ccc(NC(=O)c2sc3nc(-c4ccccc4)cn3c2C)cc1	/	?	5µM	/	.	2.2µM
Cc1ccc2onc(CC(=O)N3CCN(c4ccccc4F)CC3)c2c1	/	.	.	/	.	.
Cc1c(C(=O)N2CCN(c3ccccc3)CC2)sc2nc3n(c(=O)c12)CCC3	.	?	.	.	.	?
Cc1ccn2c(Nc3ccccc3)c(-c3c[nH]c4ccccc34)nc2c1	/	11µM[quencher]	8.9µM	/	?	?
Cc1ccc(S(=O)(=O)N2CCC(C(=O)OCC(=O)N(Cc3ccccc3)C(C)(C)C)CC2)cc1C	/	/	.	/	/	/
SMILES	Sfp inh	Tau fluor counter	G9a inh	Coupling enz	Tau fibril FP	Tau fibril ThT
O=C1CC(SCc2nc3ccccc3[nH]2)C(=O)N1c1cccc(Cl)c1 (centres undefined)	.	.	18µM	.	.	?
Cc1ccc(CNC(=O)Cn2c(=O)n(Cc3ccccc3)c(=O)c3c2c2cc(C)ccc2n3C)cc1	/	.	.	/	.	.
CCOc1ccc(CCNC(=O)COC(=O)CSc2ccc(C)cc2)cc1OCC	/	/	.	/	/	/
Cc1ccc(Cl)cc1NC(=O)Nc1cccs1	50µM	?	?	.	.	.
Cc1nc2ccc(S(=O)(=O)NC(C(=O)N3CCN(c4cccc(Cl)c4)CC3)C(C)C)cc2s1 (centres undefined)	/	.	.	/	.	?
O=[N+]([O-])c1ccc2c(c1)nc1n2CCN(C2CCCCC2)C1	.	.	.[12.7 µM]	.	.	?
O=C1CCCc2c1cc(C(=O)NC1CCSC1=O)c(=O)n2-c1ccccc1 (centres undefined)	50µM	.	?	-38	.	.
COc1ccc(Cl)c2sc(N(CCN(C)C)C(=O)c3ccc4c(c3)OCCO4)nc12	/	/	50µM	/	/	/
Cc1cc2c(c(=O)n1-c1ccccc1)C1O[C@](c3ccsc3)(Cc3ccccc31)O2	.	/	/	.	/	/
CCOC(=O)N1CCN(C(=O)CSc2ccccc2)CC1	.	.	.	.	.	.
O=C(CCn1cnc2ccccc2c1=O)NCc1ccccc1	/	.	?	/	.	.
CN(C)c1ccc(-c2cc(NCc3cccnc3)ncn2)cc1	.	.	/	.	.	?
COc1ccc(CNc2ccc([N+](=O)[O-])cc2C)cc1	.	.	.	.	.	/
CC(=O)c1cccc(S(=O)(=O)NCCC(=O)O)c1	.	.	.	.	.	.
CCOC(=O)C(=O)C1=C(N2CCOCC2)/C(=C\c2cccc([N+](=O)[O-])c2)CC1	?	.	?	.	.	.
Cc1nn(Cc2ccccc2)c(C)c1C(=O)OCC(=O)c1cc(C)n(C2CC2)c1C	.	.	.	.	.	.
O=C(NCC1CCCO1)c1nn2c(C(F)(F)F)cc(-c3ccc(Br)o3)nc2c1Br (centres undefined)	50µM	/	50µM	.	/	/
CCOc1ccc(Br)cc1S(=O)(=O)NC(=O)c1ccccc1	.	.	.	.	.	.
COc1cc2c(C(=O)N3CCN(c4ccc(C)cc4)C(C)C3)cn(CC(C)C)c(=O)c2cc1OC (centres undefined)	/	.	?	/	.	.
COc1ccc(CN(C)Cc2nc3scc(-c4ccccc4)c3c(=O)[nH]2)cc1OC	.	.	.	.	.	.
O=C(O)c1ccc(Sc2ccccn2)c([N+](=O)[O-])c1	.	.	?	.	.	.
O=C(Nc1ccccc1F)c1ccc(O)c2ncccc12	/	/	.[12.7 µM]	/	/	/
CCOc1ccc(NC(=S)N(Cc2ccc(N(C)C)cc2)Cc2ccco2)cc1	.	?	39.8µM	.	?	?
NS(=O)(=O)c1ccc(CNC(=O)Cc2cccs2)cc1	.	/	71µM	.	/	/
CCn1c(C(=O)NCCc2ccc(S(N)(=O)=O)cc2)cc2sc(Cl)cc21	/	.	.	/	.	.
O=C(CN1C(=O)c2ccc([N+](=O)[O-])cc2C1=O)Nc1nccs1	.	.	50µM	.	.	.
Cc1nc(NC(=O)c2ccc(OCC(C)C)cc2)sc1Cc1ccc2c(c1)OCO2	.	.	.	.	.	.
